In the library only some 0.78% were active in any assay of this set; here they are far more common.
APE1 inh = APE1 (human) endonuclease inhibition. P27695. recombinant APE1, TAMRA/BHQ-2 abasic DNA cleavage fluorescence. Potency, µM (doses to about 65.8 µM), without a hit: at the highest dose activity change, negative = inhibition, hits mostly inhibitors. 350,000 compounds, 0.35% hits;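 note: plate controls were vehicle for no effect and reference inhibitor for full effect; nearly all actives have a fitted effect of over 55% in size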
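Step 1: APE1 (0.75 nM) with compound, 15 min RT. Step 2: add 50 nM fluorophore/quencher THF duplex. Step 3: three fluorescence reads 60 s apart (525/598 nm); read 3 minus read 1 = reaction progress.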
RECQ1 inh-1 = blocks DNA unwinding by human RECQ1; P46063; RECQ1 DNA unwinding, red fluorescence kinetic read; Potency, µM (titrated, usually from 57.3 µM), for inactives: at the top dose activity, negative = inhibition, most hits filed as inhibitors; 240,000 compounds, 0.54% hits;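 note: plate controls were vehicle for no effect and no enzyme for full effect; nearly all actives have a fitted effect of over 30% in size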
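50 nM RECQ1T1 preincubated 15 min with compound in Tris pH 8.0 buffer with MgCl2, DTT, Tween-20 and 2.5 ug/ml poly(dI-dC); started with 200 nM TAMRA/BHQ-2 forked duplex and 2 mM ATP. Unwinding read as fluorescence (525/598 nm), two reads 2 h apart.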
L3MBTL1 inh-1 = blocks human L3MBTL1; AlphaScreen L3MBTL1–H3K9me1 peptide binding; Q9Y468; Potency, µM (top dose mostly 57.1 µM), without a hit: at the top dose activity, negative = inhibition, usual class: inhibitors; 230,000 compounds, 0.66% hits; note: % is set by controls: 0 for no effect and ±100 for the full control effect; nearly all actives have a fitted effect of over 60% in size
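AlphaScreen assay: L3MBTL1 (50 nM final) was preincubated 30 min at room temperature with biotinylated H3(1-15)K9me1 peptide (75 nM final), then 30 min with library compounds; streptavidin donor and nickel chelate acceptor beads (10 ug/mL final) added, 30 min dark.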
BLM inh-1 = Bloom syndrome helicase (human) inhibition | P54132 | recombinant BLM DNA unwinding, fluorescence dequenching | Potency, µM (top dose mostly 56.1 µM), for inactives: at the highest dose activity change, negative = inhibition, usual class: inhibitors | 350,000 compounds, 0.2% hits;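 note: plate controls were vehicle for no effect and no enzyme for full effect; nearly all actives have a fitted effect of over 35% in size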
Target sequence (P54132 whole entry, looked up): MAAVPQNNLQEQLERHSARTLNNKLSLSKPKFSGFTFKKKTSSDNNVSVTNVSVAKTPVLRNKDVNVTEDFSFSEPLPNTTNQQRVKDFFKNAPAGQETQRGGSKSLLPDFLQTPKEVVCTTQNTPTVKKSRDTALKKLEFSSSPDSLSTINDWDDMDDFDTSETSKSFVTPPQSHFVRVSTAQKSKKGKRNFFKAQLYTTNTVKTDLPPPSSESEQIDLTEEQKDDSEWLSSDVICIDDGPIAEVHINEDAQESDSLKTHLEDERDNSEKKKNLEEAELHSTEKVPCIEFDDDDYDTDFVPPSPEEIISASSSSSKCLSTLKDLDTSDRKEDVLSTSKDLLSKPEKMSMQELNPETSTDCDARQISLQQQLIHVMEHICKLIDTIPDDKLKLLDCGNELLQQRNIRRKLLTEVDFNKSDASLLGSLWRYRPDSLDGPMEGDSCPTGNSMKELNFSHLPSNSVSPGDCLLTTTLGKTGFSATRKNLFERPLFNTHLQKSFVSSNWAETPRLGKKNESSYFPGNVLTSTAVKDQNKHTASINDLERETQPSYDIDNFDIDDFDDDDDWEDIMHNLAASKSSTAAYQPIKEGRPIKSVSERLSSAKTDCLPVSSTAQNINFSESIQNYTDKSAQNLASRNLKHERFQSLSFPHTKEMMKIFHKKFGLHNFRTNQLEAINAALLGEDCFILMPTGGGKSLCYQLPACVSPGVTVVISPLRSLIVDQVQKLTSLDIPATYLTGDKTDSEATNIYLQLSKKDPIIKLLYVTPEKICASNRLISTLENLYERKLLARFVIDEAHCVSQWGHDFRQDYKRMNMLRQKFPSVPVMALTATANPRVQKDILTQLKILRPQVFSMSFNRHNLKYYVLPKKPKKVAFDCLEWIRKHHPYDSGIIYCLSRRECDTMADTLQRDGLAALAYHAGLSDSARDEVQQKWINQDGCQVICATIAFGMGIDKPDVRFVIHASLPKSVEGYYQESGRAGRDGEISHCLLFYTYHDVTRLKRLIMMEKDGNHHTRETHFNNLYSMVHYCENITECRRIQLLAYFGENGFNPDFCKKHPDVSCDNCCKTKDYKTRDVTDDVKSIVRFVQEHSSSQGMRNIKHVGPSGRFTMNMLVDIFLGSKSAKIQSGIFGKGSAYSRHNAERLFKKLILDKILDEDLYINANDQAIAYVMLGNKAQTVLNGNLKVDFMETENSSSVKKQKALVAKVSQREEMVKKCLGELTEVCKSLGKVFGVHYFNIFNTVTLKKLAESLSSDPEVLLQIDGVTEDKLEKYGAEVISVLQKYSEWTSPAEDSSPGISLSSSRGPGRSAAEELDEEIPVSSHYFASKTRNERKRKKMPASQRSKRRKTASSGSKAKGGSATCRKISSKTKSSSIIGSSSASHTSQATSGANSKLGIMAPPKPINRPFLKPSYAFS
BLM inh-2 = BLM (human) helicase inhibition, confirmation; shares compounds with BLM inh-1; BLM DNA unwinding, fluorescence quenching, biochemical; 220 compounds, 40% hits; Potency, µM, inactives show max response, negative = inhibition, hits mostly inhibitors; AID 2585;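 note: strand separation dequenches TAMRA so unwinding raises red fluorescence; series mostly up to about 69 µM; % is set by controls: 0 for no effect and ±100 for the full control effect; nearly all actives have a fitted effect of over 45% in size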
RECQ1 inh conf = confirmation of human RECQ1 helicase inhibitors | RECQ1 helicase DNA unwinding, fluorescence | AID 2708 | shares compounds with RECQ1 inh-1 | Potency, µM (doses to about 229 µM), for the others: at the highest dose activity change, negative = inhibition, actives largely listed as inhibitors | 610 compounds, 28% hits; note: % is set by controls: 0 for no effect and ±100 for the full control effect; nearly all actives have a fitted effect of over 45% in size
RECQ1 ADP FP = ADP displacement flagged in RECQ1 inhibitor counter-screen; AID 2711; 530 compounds, 27% hits; ADP fluorescence polarization displacement counterscreen; Potency, µM (top dose mostly 228 µM), without a hit: at the highest dose activity change, negative = inhibition, hits mostly inhibitors; shares compounds with RECQ1 inh-1; note: % is set by controls: 0 for no effect and ±100 for the full control effect; nearly all actives have a fitted effect of over 45% in size
RECQ1 inh-2 = confirmation of human RECQ1 helicase inhibitors; shares compounds with RECQ1 inh-1; Potency, µM (series often up to 119 µM), without a hit: at the highest dose activity, negative = inhibition, most hits filed as inhibitors; recombinant RECQ1 DNA unwinding, red fluorescence; 1,100 compounds, 15% hits; note: % is set by controls: 0 for no effect and ±100 for the full control effect; nearly all actives have a fitted effect of over 50% in size
L3MBTL1 inh-2 = L3MBTL1 binding inhibition validated. shares compounds with L3MBTL1 inh-1. L3MBTL1 methyl-lysine binding inhibition, biochemical qHTS. Potency, µM, hits mostly inhibitors. 500 compounds, 91% hits. AID 540279; note: nearly all actives have a fitted effect of over 70% in size
L3MBTL1 ctr = AlphaScreen signal inhibition, L3MBTL1 hit counter-screen; shares compounds with L3MBTL1 inh-1; AlphaScreen counterscreen, signal inhibition; Potency, µM (doses to about 57.1 µM), inactives show top-dose activity change, negative = inhibition, actives largely listed as inhibitors; 500 tested, under 10 active; AID 602224; note: 0% is about no effect
Starred values were filed as active, the others as inactive; i = inactive; ? = inconclusive; . = no result given; ! = not active in a repeat; [ ] = dose if it differs, or a comment. Calls come from the whole dose curve; as a rule, active = well fitted curve in the direction sought with a large enough effect; inconclusive = small, poorly fitted or top-dose-only effect, or another doubt; inactive = no such curve, though single readings can be large; an effect the other way counts as inactive or inconclusive. Potency is the fitted concentration of half-maximal effect.

SMILES	APE1 inh	RECQ1 inh-1	L3MBTL1 inh-1	BLM inh-1	others
COc1ccc2c3c([nH]c2c1)C(C)=NCC3	?	14µM*!	-6%	?	RECQ1 inh conf=-67%;RECQ1 ADP FP=18µM*;RECQ1 inh-2=50µM*
CC(C)CCCC1(C)C=Cc2c(O)c3c(c(CCC(C)C)c2O1)OC12C(CC4CC1C(C)(C)OC2(CCC(C)C(=O)O)C4O)C3=O (centres undefined)	-6%	i	.	-10%
Cc1ccc(S(=O)(=O)NN)c(C)c1N1CCCC1=O	-9%	-4%	56%	2%
O=C(c1ccc(CS(=O)(=O)c2ccccc2)o1)N1CCC2(CC1)OCCO2	?	?	?	-19%	RECQ1 inh-2=?
O=C1C[C@@H]2OCC=C3CN4CC[C@]56c7ccccc7N1[C@H]5[C@H]2[C@H]3C[C@H]46	1%	.	.	.
O=C(c1ccc2nc(-c3ccco3)c(-c3ccco3)nc2c1)N1CCC2(CC1)OCCO2	?	13µM*	28µM*	28µM*	RECQ1 inh conf=18%[114 µM];RECQ1 inh-2=-7%;L3MBTL1 inh-2=?;L3MBTL1 ctr=-26%
CCOC(=O)C1CCCN(c2ccc([N+](=O)[O-])c3nonc23)C1 (centres undefined)	?	28µM*	-22%	-11%	RECQ1 inh-2=56µM*
CC(=O)OC1CCC2(C)C3=C(CCC2C1(C)C)[C@]1(C)CCC(C(C)CCC=C(C)C)[C@]1(C)CC3 (some centres undefined)	?	i	.	-4%
O=C(O)C(Cl)(Cl)Br	0%	-9%	.	.
CCc1ccc(-n2c(O)c(/C=N/N3CCCCC3c3cccnc3)c(=O)[nH]c2=O)cc1 (centres undefined)	6%	-3%	10%	3%
C/C=C1/C[C@@H](C)[C@@](C)(O)C(=O)OCC2=CCN3CC[C@@H](OC1=O)[C@@H]23	?	?	.	-4%	RECQ1 inh-2=0%
CCCCn1c(N)c(C(=O)OCC2CCCO2)c2nc3ccccc3nc21 (centres undefined)	-10%	?	.	-5%	RECQ1 inh-2=10%
CC1=NCCc2c1[nH]c1cc(O)ccc21	?	?	-6%	40µM*!	BLM inh-2=-2%
CC1(C)C(C(=O)O)N2C(=O)CC2S1(=O)=O (centres undefined)	16%	i	.	-1%
CCn1cc(C=C2C(=O)NC(=O)NC2=O)c2ccccc21	-3%	.	.	-1%
O=C(O)c1ccccc1-c1c2cc(Br)c(=O)cc-2oc2[c]([Hg])c(O)c(Br)cc12	25µM*	25µM*	.	16µM*	RECQ1 inh conf=11µM*;RECQ1 ADP FP=0.2µM*
N#CSCSC#N	?	-10%	.	.
CCCCCCCC(=O)Cl	-4%	-5%	.	.
CCCCC/C=C\C[C@@H](/C=C/C=C\C/C=C\CCCC(=O)O)OO	?	12%	.	-2%
CCOC(=O)c1c(NC(=O)c2c(N)n(CCCOC)c3nc4ccccc4nc23)sc2c1CCCC2	2%	-6%	-6%	4µM*	BLM inh-2=-11%
c1cc(OCC2CO2)cc(OCC2CO2)c1 (centres undefined)	?	-2%	.	.
CN1CCC2(CC1)NC(=O)C1=C(CN(C)CC1)N2	-2%	8%	28µM*	2%	L3MBTL1 inh-2=?;L3MBTL1 ctr=0%
CC(C)N1C(=O)/C(=C/C=C/c2ccco2)C(=O)N(Cc2ccco2)C1=O	?	10µM*	32µM*	?	L3MBTL1 inh-2=4.7*;L3MBTL1 ctr=-25%
Cc1cccn2c(=O)cc(COc3cccc(NC(=O)COc4ccc(F)cc4)c3)nc12	.	.	.	14µM*	BLM inh-2=?
C=C(C)C#N	-3%	-1%	.	.
SMILES	APE1 inh	RECQ1 inh-1	L3MBTL1 inh-1	BLM inh-1	others
CN=C=S	1%	-5%	.	.
CC(=O)O[C@H]1C[C@H]2CC[C@@H]3[C@H]4C[C@@H]([N+]5(C)CCCCC5)[C@@H](OC(C)=O)[C@]4(C)CC[C@@H]3[C@@]2(C)C[C@@H]1[N+]1(C)CCCCC1	-4%	21%	.	73%
CC(C)OCCCNC(=O)c1c(N)n(CC2CCCO2)c2nc3ccccc3nc12 (centres undefined)	-7%	-12%	-19%	5µM*	BLM inh-2=-11%
CCn1nc(-c2cccs2)nc2c(=O)n(C)c(=O)nc1-2	-3%	3.5µM*	?	1.1µM*	RECQ1 inh conf=?;RECQ1 ADP FP=7%[91.9 µM]
c1ccc(C2N3CCCN23)cc1 (centres undefined)	11%	7.9µM*	0%	-1%	RECQ1 inh conf=13%[114 µM];RECQ1 ADP FP=-2%[91.9 µM]
CC[C@@]1(O)C(=O)OCc2c1cc1n(c2=O)Cc2cc3c(O)cccc3nc2-1	?	?	.	-17%	RECQ1 inh-2=?
CN1CCC2(CC1)NC(=O)c1ccccc1N2	?	13%	.	-2%
Clc1nc(Cl)nc(Nc2ccccc2Cl)n1	3%	-6%	.	.
CN1C[C@@H](C(=O)N[C@@]2(C)O[C@]3(O)C4CCCN4C(=O)[C@@H](Cc4ccccc4)N3C2=O)C=C2c3cccc4[nH]cc(c34)C[C@@H]21 (some centres undefined)	?	?	.	-14%	RECQ1 inh conf=?;RECQ1 ADP FP=7.9µM*
CC[C@@]1(O)C(=O)OCc2c1cc1n(c2=O)Cc2cc3c(NC(=O)CN)cccc3nc2-1	10%	1%	53%	-5%
CN(C)C1C(=O)C(C(N)=O)=C(O)[C@@]2(O)C(=O)C3=C(O)c4c(O)cccc4[C@](C)(O)C3C(O)C12 (some centres undefined)	?	10µM*	.	-7%	RECQ1 inh conf=-38%;RECQ1 ADP FP=7.1µM*
CCN(CC)c1ccc(CC2C(=O)N(C)C(=O)N(C)C2=O)cc1	-4%	32µM*	?	2%	RECQ1 inh-2=45µM*
CCBr	5%	-1%	.	.
Cc1cnc2c(C(=O)O)c(Cl)ccc2c1	-4%	-7%	.	2%
C=CCN1C(=O)NC(=O)/C(=C\c2ccc(-c3ccccc3[N+](=O)[O-])o2)C1=O	-8%	-3%	-6%	-4%
O=C1NC(=O)N(Cc2ccco2)C(=O)/C1=C/c1ccc(-c2cccc([N+](=O)[O-])c2)o1	28µM*	?	28µM*	?	L3MBTL1 inh-2=3.4*;L3MBTL1 ctr=-21%
O=C1NC(=O)N(c2cccc(Cl)c2)C(=O)/C1=C\c1ccc(Sc2nc3ccccc3[nH]2)o1	?	13µM*	32µM*	-13%	L3MBTL1 inh-2=27*;L3MBTL1 ctr=-8%
CC1=C(O)C(=O)C=C2C1=CC=C1[C@]2(C)CC[C@@]2(C)C3C[C@](C)(C(=O)O)CC[C@@]3(C)CC[C@@]12C (some centres undefined)	-1%	-12%	.	-18%

Compound activity: PubChem BioAssay, National Center for Advancing Translational Sciences (NCATS)
